In all, about 5,500 compounds went through this assay and about 2,000 (36%) were called active. Inconclusive results (about 18%) are left out. Rule as the data show it: active = normalized growth mostly below about 0.91 (no sharp cut-off); inconclusive = no clear call, values can overlap the other calls; inactive = mostly above about 0.92. The list shows a part of the results.
Assay: chemical genetic growth profiling, strain panel (AID 1159580);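 also: tested at 20 µM; growth read once vehicle control cultures reached saturation at 30 °C; 1 = growth at the plate median or of vehicle wells; lower values mean less growth of the strain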
Details: S. cerevisiae deletion strains, growth OD

Measured: normalized growth

CC(=O)O[C@@H]1CC2C(C)(C)CCC(=O)[C@]2(C)C2CC[C@@]3(C)[C@H](c4ccoc4)OC(=O)C4OC43[C@@]21C (stereo partly specified)
inactive: locus YAL013W, strain DEP1, active compounds read low 1 | locus YAL021C, strain ccr4, active compounds read low 0.98 | locus YAL026C, strain drs2, active compounds read low 1 | locus YAL030W, strain snc1, active compounds read low 1.01 | locus YBL061C, strain skt5, active compounds read low 1.01 | locus YBR009C, strain hhf1, active compounds read low 1 | locus YBR021W, strain FUR4, active compounds read low 0.989 | locus YBR023C, strain chs3, active compounds read low 1 | locus YBR171W, strain sec66, active compounds read low 0.986 | locus YBR229C, strain ROT2, active compounds read low 0.996 | locus YBR231C, strain swc5, active compounds read low 0.993 | locus YBR279W, strain paf1, active compounds read low 1.01 | locus YCL011C, strain gbp2, active compounds read low 0.984 | locus YCL016C, strain dcc1, active compounds read low 1.01 | locus YCL029C, strain bik1, active compounds read low 0.984 | locus YCL061C, strain MRC1, active compounds read low 1.02 | locus YCL069W, strain vba3, active compounds read low 0.99 | locus YCR088W, strain abp1, active compounds read low 0.991 | locus YDL005C, strain med2, active compounds read low 0.994 | locus YDL035C, strain GPR1, active compounds read low 1.03 | locus YDL040C, strain nat1, active compounds read low 0.986 | locus YDL074C, strain BRE1, active compounds read low 0.994 | locus YDL101C, strain DUN1, active compounds read low 0.984 | locus YDL185W, strain tfp1, active compounds read low 0.981 | locus YDL192W, strain arf1, active compounds read low 0.993 | locus YDR001C, strain nth1, active compounds read low 0.998 | locus YDR069C, strain doa4, active compounds read low 1.01 | locus YDR101C, strain arx1, active compounds read low 0.991 | locus YDR137W, strain rgp1, active compounds read low 1.05 | locus YDR159W, strain sac3, active compounds read low 1.02 | locus YDR162C, strain NBP2, active compounds read low 1.02 | locus YDR195W, strain ref2 0.941 | locus YDR297W, strain sur2, active compounds read low 1 | locus YDR318W, strain mcm21, active compounds read low 0.993 | locus YDR334W, strain swr1, active compounds read low 0.986 | locus YDR335W, strain msn5, active compounds read low 0.987 | locus YDR388W, active compounds read low 0.98 | locus YDR392W, strain spt3, active compounds read low 0.991 | locus YDR502C, strain sam2, active compounds read low 0.973 | locus YEL003W, strain gim4, active compounds read low 0.995 | locus YEL037C, strain rad23, active compounds read low 0.984 | locus YEL061C, strain CIN8 (second series), active compounds read low 0.987 | locus YEL061C, strain CIN8, active compounds read low 1.01 | locus YER015W, strain faa2, active compounds read low 1 | locus YER016W, strain bim1, active compounds read low 1 | locus YER110C, active compounds read low 0.978 | locus YER111C, strain swi4, active compounds read low 0.987 | locus YER155C, strain BEM2 (second series), active compounds read low 1.02 | locus YER155C, strain BEM2, active compounds read low 0.988 | locus YER167W, strain BCK2, active compounds read low 1 | locus YFR010W, strain ubp6, active compounds read low 0.979 | locus YGL078C, strain dbp3, active compounds read low 0.994 | locus YGL086W, strain mad1, active compounds read low 0.985 | locus YGL167C, strain pmr1, active compounds read low 1.01 | locus YGL173C, strain kem1, active compounds read low 1.01 | locus YGL227W, strain vid30, active compounds read low 0.994 | locus YGL240W, strain doc1, active compounds read low 0.984 | locus YGL248W, strain PDE1, active compounds read low 0.988 | locus YGL253W, strain hxk2, active compounds read low 0.966 | locus YGR135W, strain pre9, active compounds read low 0.973 | locus YGR229C, strain SMI1, active compounds read low 1.02 | locus YGR252W, strain gcn5, active compounds read low 0.952 | locus YHR013C, strain ard1, active compounds read low 0.994 | locus YHR027C, strain rpn1, active compounds read low 1.01 | locus YHR079C, strain IRE1 (second series), active compounds read low 0.99 | locus YHR094C, strain hxt1, active compounds read low 0.983 | locus YHR129C, strain ARP1, active compounds read low 0.997 | locus YHR142W, strain chs7, active compounds read low 0.991 | locus YHR200W, strain rpn10, active compounds read low 0.975 | locus YIL066C, strain RNR3, active compounds read low 1 | locus YIL073C, strain SPO22, active compounds read low 1 | locus YIL125W, strain kgd1, active compounds read low 0.989 | locus YIR030C, strain dcg1, active compounds read low 0.987 | locus YJL092W, strain hpr5, active compounds read low 0.985 | locus YJL095W, strain BCK1 (second series), active compounds read low 1 | locus YJL095W, strain BCK1, active compounds read low 0.988 | locus YJL115W, strain asf1, active compounds read low 0.994 | locus YJL129C, strain trk1, active compounds read low 0.996 | locus YJL134W, strain LCB3, active compounds read low 0.998 | locus YJL154C, strain vps35, active compounds read low 1 | locus YJL164C, strain tpk1, active compounds read low 1.01 | locus YJL166W, strain qcr8, active compounds read low 1.02 | locus YJL168C, strain set2, active compounds read low 0.988 | locus YJL187C, strain SWE1 (second series), active compounds read low 0.977 | locus YJL187C, strain SWE1, active compounds read low 1 | locus YJR043C, strain POL32, active compounds read low 1.02 | locus YKL009W, strain mrt4, active compounds read low 1.01 | locus YKL068W, active compounds read low 0.992 | locus YKL085W, strain MDH1 (second series), active compounds read low 1 | locus YKL085W, strain MDH1, active compounds read low 1 | locus YKL160W, strain elf1, active compounds read low 1.02 | locus YKL190W, strain CNB1, active compounds read low 1.01 | locus YKR001C, strain vps1, active compounds read low 0.983 | locus YKR026C, strain gcn3, active compounds read low 1 | locus YKR091W, strain srl3, active compounds read low 1 | locus YLL001W, strain dnm1, active compounds read low 1.03 | locus YLL026W, active compounds read low 1.01 | locus YLL041C, strain sdh2, active compounds read low 0.993 | locus YLR027C, strain aat2, active compounds read low 1.01 | locus YLR039C, strain RIC1, active compounds read low 1.06 | locus YLR058C, strain SHM2, active compounds read low 0.992 | locus YLR102C, strain apc9, active compounds read low 0.987 | locus YLR221C, strain rsa3, active compounds read low 1 | locus YLR258W, strain gsy2, active compounds read low 0.996 | locus YLR262C, strain YPT6 (second series), active compounds read low 1.03 | locus YLR262C, strain YPT6, active compounds read low 1.1 | locus YLR268W, strain sec22, active compounds read low 0.994 | locus YLR320W, strain mms22, active compounds read low 1.01 | locus YLR342W, strain FKS1 (second series), active compounds read low 1.05 | locus YLR342W, strain FKS1, active compounds read low 1.01 | locus YLR357W, strain rsc2, active compounds read low 0.97 | locus YLR370C, strain arc18, active compounds read low 0.983 | locus YLR371W, strain rom2, active compounds read low 0.992 | locus YLR384C, strain iki3, active compounds read low 0.997 | locus YLR418C, strain cdc73, active compounds read low 0.956 | locus YML016C, strain PPZ1, active compounds read low 0.999 | locus YML032C, strain rad52, active compounds read low 0.986 | locus YML120C, strain ndi1, active compounds read low 1 | locus YML124C, strain tub3, active compounds read low 0.994 | locus YMR058W, strain fet3, active compounds read low 0.999 | locus YMR078C, strain ctf18, active compounds read low 1 | locus YMR125W, strain sto1, active compounds read low 0.987 | locus YMR129W, active compounds read low 1.01 | locus YMR205C, strain PFK2, active compounds read low 1.04 | locus YMR223W, strain ubp8, active compounds read low 0.996 | locus YMR231W, strain pep5, active compounds read low 0.97 | locus YMR307W, strain GAS1, active compounds read low 1.07 | locus YNL067W, strain RPL9B, active compounds read low 0.987 | locus YNL071W, strain lat1, active compounds read low 0.993 | locus YNL209W, strain ssb2, active compounds read low 1.01 | locus YNL233W, strain BNI4, active compounds read low 1 | locus YNL248C, strain rpa49, active compounds read low 0.996 | locus YNL250W, strain rad50, active compounds read low 0.978 | locus YNL271C, strain bni1, active compounds read low 0.97 | locus YNL298W, strain CLA4, active compounds read low 0.996 | locus YNL307C, strain MCK1, active compounds read low 0.986 | locus YNL322C, strain KRE1 (second series), active compounds read low 0.99 | locus YNR049C, strain mso1, active compounds read low 1 | locus YNR052C, strain pop2, active compounds read low 0.966 | locus YOL006C, strain TOP1, active compounds read low 1.05 | locus YOL012C, strain htz1 0.864 | locus YOL147C, strain pex11, active compounds read low 0.982 | locus YOR001W, strain rrp6, active compounds read low 0.973 | locus YOR061W, strain CKA2, active compounds read low 0.998 | locus YOR069W, strain VPS5, active compounds read low 0.99 | locus YOR070C, strain gyp1, active compounds read low 1 | locus YOR080W, strain dia2, active compounds read low 1 | locus YOR083W, strain WHI5, active compounds read low 1.02 | locus YOR106W, strain vam3, active compounds read low 1.01 | locus YOR136W, strain idh2, active compounds read low 0.993 | locus YOR144C, strain elg1, active compounds read low 0.988 | locus YOR184W, strain ser1, active compounds read low 1.02 | locus YOR265W, strain rbl2, active compounds read low 0.996 | locus YOR270C, strain vph1, active compounds read low 1.02 | locus YOR290C, strain snf2, active compounds read low 0.981 | locus YOR316C, strain cot1, active compounds read low 0.984 | locus YPL051W, strain arl3, active compounds read low 1.02 | locus YPL055C, strain LGE1, active compounds read low 1.02 | locus YPL078C, strain atp4, active compounds read low 1.02 | locus YPL106C, strain sse1, active compounds read low 0.996 | locus YPL240C, strain hsp82, active compounds read low 0.999 | locus YPR119W, strain clb2, active compounds read low 0.981 | locus YPR141C, strain kar3, active compounds read low 0.996 | locus YPR163C, strain tif3, active compounds read low 0.975 | locus YPR167C, strain met16, active compounds read low 0.985 | strain wtn01, active compounds read low 1

— PubChem BioAssay AID1159580 (chemical genetic matrix, 2015)
